# Source: paper PMC7862700, “An all-to-all approach to the identification of sequence-specific readers for epigenetic DNA modifications on cytosine”
# Experiments:
# Experiment in all cases: DAPPL (digital affinity profiling via proximity ligation, sequencing); 10 mM Tris-HCl pH 7.5, 50 mM NaCl, 1 mM DTT, 4% glycerol, room temperature, 30 min; GST-TFs on glutathione beads, 16-mer random dsDNA library, 0.1% formaldehyde crosslink after washing; high values mean tight binding
# FEV = target: T1, FEV (Homo sapiens, UniProt Q99581 1-238); conditions: protein: recombinant; tags: N-terminal GST; dsDNA, one strand shown
# T1 sequence: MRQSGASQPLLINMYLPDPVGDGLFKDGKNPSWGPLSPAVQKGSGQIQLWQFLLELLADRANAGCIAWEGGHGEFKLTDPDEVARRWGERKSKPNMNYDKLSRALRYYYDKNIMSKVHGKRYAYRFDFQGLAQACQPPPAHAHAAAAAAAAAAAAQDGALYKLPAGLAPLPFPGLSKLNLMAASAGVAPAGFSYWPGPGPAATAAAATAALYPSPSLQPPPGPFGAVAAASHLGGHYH
# Procedure, shortened: (§1)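 Binding signal is given per hexamer as its read frequency for a factor divided by its frequency in the tag-only sample. GST-fused human transcription factors were expressed in yeast, captured on glutathione beads, barcoded with DNA and pooled with that sample, then incubated with 200 nmole of a 16-mer random double-stranded DNA library in Tris/NaCl/DTT/glycerol buffer for 30 min at room temperature. The pools were then washed, crosslinked, proximity-ligated, amplified by PCR and sequenced on an Illumina NextSeq500.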
# ETV5 = ETV5 (Homo sapiens, UniProt P41161 1-510); conditions: protein: recombinant; tags: N-terminal GST; dsDNA, one strand shown
# Sequence of ETV5 (P41161 whole entry): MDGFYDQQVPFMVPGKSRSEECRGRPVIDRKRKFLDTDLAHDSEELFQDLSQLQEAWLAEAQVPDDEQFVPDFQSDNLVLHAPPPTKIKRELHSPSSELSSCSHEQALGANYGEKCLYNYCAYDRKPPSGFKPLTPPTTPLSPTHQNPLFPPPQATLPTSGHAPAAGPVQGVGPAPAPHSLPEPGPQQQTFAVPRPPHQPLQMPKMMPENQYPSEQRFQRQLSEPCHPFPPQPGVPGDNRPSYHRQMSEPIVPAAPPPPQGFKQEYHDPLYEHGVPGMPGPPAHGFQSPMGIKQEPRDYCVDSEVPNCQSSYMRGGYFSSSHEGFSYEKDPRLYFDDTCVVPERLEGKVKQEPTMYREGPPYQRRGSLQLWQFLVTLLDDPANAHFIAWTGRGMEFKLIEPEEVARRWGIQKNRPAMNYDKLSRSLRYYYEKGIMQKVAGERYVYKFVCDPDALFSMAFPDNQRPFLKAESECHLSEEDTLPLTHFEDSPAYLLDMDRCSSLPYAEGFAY
# Procedure, shortened: as §1
# HSF1 = HSF1 (Homo sapiens, UniProt Q00613 1-529); conditions: protein: recombinant; tags: N-terminal GST; chain copies: 3; dsDNA, one strand shown
# Sequence of HSF1 (Q00613 whole entry): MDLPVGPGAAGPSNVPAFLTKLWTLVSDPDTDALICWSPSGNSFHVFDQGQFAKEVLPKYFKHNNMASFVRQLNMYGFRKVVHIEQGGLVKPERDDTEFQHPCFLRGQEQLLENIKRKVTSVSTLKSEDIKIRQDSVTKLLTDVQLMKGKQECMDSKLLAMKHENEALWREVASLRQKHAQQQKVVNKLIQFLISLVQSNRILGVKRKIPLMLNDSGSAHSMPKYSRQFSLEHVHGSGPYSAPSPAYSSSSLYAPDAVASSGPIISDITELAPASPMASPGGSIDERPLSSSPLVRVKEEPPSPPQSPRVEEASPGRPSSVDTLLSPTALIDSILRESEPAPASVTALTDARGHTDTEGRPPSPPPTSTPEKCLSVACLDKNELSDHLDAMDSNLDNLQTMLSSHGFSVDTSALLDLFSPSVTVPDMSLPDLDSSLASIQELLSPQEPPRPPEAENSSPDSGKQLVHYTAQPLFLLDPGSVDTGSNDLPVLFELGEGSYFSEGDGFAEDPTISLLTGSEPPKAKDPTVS
# Procedure, shortened: as §1
# SPIC = target: T2, SPIC (Homo sapiens, UniProt Q8N5J4 1-248); conditions: protein: recombinant; tags: N-terminal GST; dsDNA, one strand shown
# T2 sequence: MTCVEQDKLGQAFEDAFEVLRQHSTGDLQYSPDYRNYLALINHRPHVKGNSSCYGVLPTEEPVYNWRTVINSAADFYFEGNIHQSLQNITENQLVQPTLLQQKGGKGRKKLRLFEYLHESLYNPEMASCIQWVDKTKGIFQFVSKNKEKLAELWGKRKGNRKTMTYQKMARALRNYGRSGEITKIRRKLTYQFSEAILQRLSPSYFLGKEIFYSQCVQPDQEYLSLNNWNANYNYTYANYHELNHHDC
# Procedure, shortened: as §1
# ELF4 = ELF4 (Homo sapiens, UniProt Q99607 1-663); conditions: protein: recombinant; tags: N-terminal GST; dsDNA, one strand shown
# Sequence of ELF4 (Q99607 whole entry): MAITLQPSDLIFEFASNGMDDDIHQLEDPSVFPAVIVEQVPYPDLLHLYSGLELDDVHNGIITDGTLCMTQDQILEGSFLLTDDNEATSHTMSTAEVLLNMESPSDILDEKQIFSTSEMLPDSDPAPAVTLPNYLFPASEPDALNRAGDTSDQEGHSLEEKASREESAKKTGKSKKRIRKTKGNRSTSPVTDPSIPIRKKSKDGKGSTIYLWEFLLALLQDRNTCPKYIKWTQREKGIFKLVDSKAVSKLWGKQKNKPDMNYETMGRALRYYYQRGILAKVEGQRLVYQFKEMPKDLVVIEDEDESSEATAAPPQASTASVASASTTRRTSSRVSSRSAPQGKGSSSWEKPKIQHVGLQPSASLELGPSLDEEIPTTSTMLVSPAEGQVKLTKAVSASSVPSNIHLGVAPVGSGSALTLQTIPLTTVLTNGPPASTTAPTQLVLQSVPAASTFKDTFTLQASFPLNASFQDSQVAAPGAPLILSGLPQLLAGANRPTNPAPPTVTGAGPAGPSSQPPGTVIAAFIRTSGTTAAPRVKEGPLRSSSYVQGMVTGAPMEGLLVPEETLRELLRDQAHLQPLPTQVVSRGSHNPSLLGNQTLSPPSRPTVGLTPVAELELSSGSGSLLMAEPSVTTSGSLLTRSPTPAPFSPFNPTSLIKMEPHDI
# Procedure, shortened: as §1
# ELK4 = target: T3, ELK4 (Homo sapiens, UniProt P28324-2 1-405); conditions: protein: recombinant; tags: N-terminal GST; dsDNA, one strand shown
# T3 sequence: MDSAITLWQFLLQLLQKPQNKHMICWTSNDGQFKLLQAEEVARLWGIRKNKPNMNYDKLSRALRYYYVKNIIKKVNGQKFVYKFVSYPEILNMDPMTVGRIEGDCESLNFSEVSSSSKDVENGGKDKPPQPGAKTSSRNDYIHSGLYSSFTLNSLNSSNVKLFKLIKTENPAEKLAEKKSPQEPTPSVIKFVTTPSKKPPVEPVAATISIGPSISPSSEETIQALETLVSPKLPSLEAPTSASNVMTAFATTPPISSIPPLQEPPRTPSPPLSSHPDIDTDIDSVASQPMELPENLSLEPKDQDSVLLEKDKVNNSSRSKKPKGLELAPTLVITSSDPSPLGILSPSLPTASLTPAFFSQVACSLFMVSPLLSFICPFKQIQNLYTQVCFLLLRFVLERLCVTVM
# Procedure, shortened: as §1
# ETV2 = target: T4, ETV2 (Homo sapiens, UniProt O00321 1-342); conditions: protein: recombinant; tags: N-terminal GST; dsDNA, one strand shown
# T4 sequence: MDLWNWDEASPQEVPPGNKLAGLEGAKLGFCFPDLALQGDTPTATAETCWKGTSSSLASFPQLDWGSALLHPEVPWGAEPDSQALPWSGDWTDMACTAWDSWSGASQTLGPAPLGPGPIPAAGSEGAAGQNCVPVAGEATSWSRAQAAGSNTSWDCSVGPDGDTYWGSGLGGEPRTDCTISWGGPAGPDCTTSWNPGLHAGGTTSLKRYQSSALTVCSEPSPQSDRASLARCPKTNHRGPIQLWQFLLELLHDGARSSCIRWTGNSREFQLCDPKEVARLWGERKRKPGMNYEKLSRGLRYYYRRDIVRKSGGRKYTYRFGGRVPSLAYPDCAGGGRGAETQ
# Procedure, shortened: as §1
# ELF3 = target: T5, ELF3 (Homo sapiens, UniProt P78545 1-371); conditions: protein: recombinant; tags: N-terminal GST; dsDNA, one strand shown
# T5 sequence: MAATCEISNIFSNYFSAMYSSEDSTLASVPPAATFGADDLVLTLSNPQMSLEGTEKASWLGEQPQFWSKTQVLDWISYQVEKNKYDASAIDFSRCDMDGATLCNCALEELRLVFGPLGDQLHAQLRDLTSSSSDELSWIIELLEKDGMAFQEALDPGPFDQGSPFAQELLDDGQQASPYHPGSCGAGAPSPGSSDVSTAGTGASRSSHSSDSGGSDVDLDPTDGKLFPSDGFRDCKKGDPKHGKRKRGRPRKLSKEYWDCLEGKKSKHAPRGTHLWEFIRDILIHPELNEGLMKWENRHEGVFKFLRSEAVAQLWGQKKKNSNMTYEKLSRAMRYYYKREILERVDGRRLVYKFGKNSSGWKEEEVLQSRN
# Procedure, shortened: as §1
# CRX = CRX (Homo sapiens, UniProt O43186 1-299); conditions: protein: recombinant; tags: N-terminal GST; dsDNA, one strand shown
# Sequence of CRX (O43186 whole entry): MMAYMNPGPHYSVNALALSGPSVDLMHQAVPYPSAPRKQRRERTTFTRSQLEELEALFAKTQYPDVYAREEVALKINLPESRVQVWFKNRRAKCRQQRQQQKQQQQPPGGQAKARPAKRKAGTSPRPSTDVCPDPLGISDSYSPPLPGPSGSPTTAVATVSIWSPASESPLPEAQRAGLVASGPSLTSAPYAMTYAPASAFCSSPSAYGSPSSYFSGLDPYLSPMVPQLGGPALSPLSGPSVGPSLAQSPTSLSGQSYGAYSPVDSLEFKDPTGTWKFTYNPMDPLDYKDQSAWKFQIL
# Procedure, shortened: as §1
# ETV1 = ETV1 (Homo sapiens, UniProt P50549 1-477); conditions: protein: recombinant; tags: N-terminal GST; dsDNA, one strand shown
# Sequence of ETV1 (P50549 whole entry): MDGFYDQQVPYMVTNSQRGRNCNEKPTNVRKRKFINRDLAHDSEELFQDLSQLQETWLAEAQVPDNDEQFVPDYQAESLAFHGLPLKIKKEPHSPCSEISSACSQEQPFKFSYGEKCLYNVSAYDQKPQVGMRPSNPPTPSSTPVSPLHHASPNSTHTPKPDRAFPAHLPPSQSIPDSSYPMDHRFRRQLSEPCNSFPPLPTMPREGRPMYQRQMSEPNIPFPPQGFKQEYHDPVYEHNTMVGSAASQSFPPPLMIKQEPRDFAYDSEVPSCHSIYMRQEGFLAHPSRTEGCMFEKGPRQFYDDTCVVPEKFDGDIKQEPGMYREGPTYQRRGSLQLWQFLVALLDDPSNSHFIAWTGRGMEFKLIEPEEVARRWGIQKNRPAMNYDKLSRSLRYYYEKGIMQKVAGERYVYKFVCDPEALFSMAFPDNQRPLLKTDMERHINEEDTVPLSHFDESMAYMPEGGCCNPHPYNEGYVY
# Procedure, shortened: as §1
# ERF = target: T6, ERF (Homo sapiens, UniProt P50548 1-548); conditions: protein: recombinant; tags: N-terminal GST; dsDNA, one strand shown
# T6 sequence: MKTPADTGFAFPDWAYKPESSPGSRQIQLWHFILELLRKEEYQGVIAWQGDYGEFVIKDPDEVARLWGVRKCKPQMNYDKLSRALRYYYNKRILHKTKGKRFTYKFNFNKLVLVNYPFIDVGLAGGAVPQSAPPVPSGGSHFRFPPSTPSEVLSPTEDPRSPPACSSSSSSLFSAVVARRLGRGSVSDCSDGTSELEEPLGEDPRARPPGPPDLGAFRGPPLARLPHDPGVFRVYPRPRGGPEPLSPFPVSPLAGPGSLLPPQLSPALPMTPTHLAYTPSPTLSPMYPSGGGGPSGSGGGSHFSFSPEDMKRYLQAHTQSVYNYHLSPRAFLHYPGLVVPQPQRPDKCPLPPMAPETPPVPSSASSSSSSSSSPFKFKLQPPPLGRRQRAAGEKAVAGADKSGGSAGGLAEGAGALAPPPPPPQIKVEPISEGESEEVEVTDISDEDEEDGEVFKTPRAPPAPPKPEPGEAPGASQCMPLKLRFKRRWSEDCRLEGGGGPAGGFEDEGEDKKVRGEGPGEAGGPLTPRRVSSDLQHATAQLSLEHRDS
# Procedure, shortened: as §1
# ETV3L = target: T7, ETV3L (Homo sapiens, UniProt Q6ZN32 1-361); conditions: protein: recombinant; tags: N-terminal GST; dsDNA, one strand shown
# T7 sequence: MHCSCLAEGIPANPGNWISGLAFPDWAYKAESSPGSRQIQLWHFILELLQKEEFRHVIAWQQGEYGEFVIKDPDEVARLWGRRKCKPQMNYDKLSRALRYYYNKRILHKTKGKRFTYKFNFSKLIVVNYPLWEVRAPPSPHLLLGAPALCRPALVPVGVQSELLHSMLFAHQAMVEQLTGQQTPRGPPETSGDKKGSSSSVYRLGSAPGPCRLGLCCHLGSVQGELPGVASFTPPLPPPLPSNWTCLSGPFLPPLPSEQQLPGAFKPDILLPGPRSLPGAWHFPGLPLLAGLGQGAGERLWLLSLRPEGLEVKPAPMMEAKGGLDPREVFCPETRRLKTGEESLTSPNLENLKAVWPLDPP
# Procedure, shortened: as §1
# ETS2 = target: T8, ETS2 (Homo sapiens, UniProt P15036 1-469); conditions: protein: recombinant; tags: N-terminal GST; dsDNA, one strand shown
# T8 sequence: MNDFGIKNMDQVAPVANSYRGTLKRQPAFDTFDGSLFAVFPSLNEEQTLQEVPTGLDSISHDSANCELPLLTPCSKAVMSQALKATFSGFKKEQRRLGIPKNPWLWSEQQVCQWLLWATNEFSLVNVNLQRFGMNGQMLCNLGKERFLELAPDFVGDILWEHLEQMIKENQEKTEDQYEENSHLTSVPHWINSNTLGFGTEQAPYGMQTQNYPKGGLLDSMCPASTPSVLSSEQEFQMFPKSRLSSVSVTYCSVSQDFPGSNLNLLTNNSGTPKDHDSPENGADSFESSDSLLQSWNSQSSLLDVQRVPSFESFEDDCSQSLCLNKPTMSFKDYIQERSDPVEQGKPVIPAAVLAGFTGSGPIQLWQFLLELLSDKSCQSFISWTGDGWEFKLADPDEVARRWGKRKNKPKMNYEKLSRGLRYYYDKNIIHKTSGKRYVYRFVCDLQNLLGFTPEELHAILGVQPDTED
# Procedure, shortened: as §1
# SPDEF = target: T9, SPDEF (Homo sapiens, UniProt O95238 1-335); conditions: protein: recombinant; tags: N-terminal GST; dsDNA, one strand shown
# T9 sequence: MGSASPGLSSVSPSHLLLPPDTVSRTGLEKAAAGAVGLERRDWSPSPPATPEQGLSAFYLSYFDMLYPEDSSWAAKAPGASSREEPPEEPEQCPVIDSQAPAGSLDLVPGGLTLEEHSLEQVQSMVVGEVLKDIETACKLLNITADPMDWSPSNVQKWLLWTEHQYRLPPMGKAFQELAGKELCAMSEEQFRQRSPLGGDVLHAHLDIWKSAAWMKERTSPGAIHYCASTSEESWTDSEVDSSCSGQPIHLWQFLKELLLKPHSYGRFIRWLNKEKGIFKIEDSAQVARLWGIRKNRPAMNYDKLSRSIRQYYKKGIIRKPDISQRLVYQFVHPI
# Procedure, shortened: as §1
# ETV7 = target: T10, ETV7 (Homo sapiens, UniProt Q9Y603 1-341); conditions: protein: recombinant; tags: N-terminal GST; dsDNA, one strand shown
# T10 sequence: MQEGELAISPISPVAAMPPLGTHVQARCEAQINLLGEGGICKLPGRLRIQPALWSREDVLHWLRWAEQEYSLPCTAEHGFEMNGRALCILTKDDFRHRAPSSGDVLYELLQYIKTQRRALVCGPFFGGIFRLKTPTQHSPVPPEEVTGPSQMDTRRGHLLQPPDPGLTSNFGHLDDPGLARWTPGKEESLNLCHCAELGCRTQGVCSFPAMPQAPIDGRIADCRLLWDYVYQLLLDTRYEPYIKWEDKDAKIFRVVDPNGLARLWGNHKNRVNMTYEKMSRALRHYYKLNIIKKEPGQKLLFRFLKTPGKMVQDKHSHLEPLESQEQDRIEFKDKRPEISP
# Procedure, shortened: as §1
# ELF5 = target: T11, ELF5 (Homo sapiens, UniProt Q9UKW6-2 1-255); conditions: protein: recombinant; tags: N-terminal GST; dsDNA, one strand shown
# T11 sequence: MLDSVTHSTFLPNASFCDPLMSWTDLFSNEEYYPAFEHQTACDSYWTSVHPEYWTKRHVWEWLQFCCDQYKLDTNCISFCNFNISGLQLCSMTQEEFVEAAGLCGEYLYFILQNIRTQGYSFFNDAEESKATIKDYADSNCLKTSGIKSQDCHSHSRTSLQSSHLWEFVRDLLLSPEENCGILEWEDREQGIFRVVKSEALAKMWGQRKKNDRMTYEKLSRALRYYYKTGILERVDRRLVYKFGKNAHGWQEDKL
# Procedure, shortened: as §1
# ETV3 = target: T12, ETV3 (Homo sapiens, UniProt P41162-2 1-143); conditions: protein: recombinant; tags: N-terminal GST; dsDNA, one strand shown
# T12 sequence: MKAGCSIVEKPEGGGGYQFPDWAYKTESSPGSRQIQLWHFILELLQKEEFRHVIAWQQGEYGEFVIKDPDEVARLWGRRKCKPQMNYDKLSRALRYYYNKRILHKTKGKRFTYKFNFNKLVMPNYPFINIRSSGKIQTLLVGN
# Procedure, shortened: as §1
# ETV6 = ETV6 (Homo sapiens, UniProt P41212 1-452); conditions: protein: recombinant; tags: N-terminal GST; dsDNA, one strand shown
# Sequence of ETV6 (P41212 whole entry): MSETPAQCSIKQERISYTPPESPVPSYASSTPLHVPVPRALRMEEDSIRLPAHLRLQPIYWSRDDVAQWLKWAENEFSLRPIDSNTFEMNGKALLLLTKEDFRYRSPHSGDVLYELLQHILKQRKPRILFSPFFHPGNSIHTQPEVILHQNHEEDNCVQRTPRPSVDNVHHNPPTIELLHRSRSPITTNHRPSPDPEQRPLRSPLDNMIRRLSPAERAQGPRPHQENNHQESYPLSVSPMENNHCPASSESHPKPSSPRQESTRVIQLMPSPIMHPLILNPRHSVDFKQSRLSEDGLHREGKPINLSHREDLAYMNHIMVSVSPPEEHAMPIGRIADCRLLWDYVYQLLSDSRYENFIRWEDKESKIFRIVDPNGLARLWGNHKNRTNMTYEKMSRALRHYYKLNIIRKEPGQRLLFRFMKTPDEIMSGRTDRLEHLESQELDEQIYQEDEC
# Procedure, shortened: as §1
sequence,measurement,setting,value
AAACCC,binding signal,FEV,"1.29 fold enrichment (6-mer frequency, TF over GST control)"
same,binding signal,ETV5,"1.29 fold enrichment (6-mer frequency, TF over GST control)"
same,binding signal,HSF1,"1.21 fold enrichment (6-mer frequency, TF over GST control)"
same,binding signal,SPIC,"1.2 fold enrichment (6-mer frequency, TF over GST control)"
same,binding signal,ELF4,"1.34 fold enrichment (6-mer frequency, TF over GST control)"
same,binding signal,ELK4,"1.24 fold enrichment (6-mer frequency, TF over GST control)"
same,binding signal,ETV2,"1.34 fold enrichment (6-mer frequency, TF over GST control)"
same,binding signal,ELF3,"1.42 fold enrichment (6-mer frequency, TF over GST control)"
same,binding signal,CRX,"1.35 fold enrichment (6-mer frequency, TF over GST control)"
same,binding signal,ETV1,"1.36 fold enrichment (6-mer frequency, TF over GST control)"
same,binding signal,ERF,"1.28 fold enrichment (6-mer frequency, TF over GST control)"
same,binding signal,ETV3L,"1.29 fold enrichment (6-mer frequency, TF over GST control)"
same,binding signal,ETS2,"1.26 fold enrichment (6-mer frequency, TF over GST control)"
same,binding signal,SPDEF,"1.34 fold enrichment (6-mer frequency, TF over GST control)"
same,binding signal,ETV7,"1.25 fold enrichment (6-mer frequency, TF over GST control)"
same,binding signal,ELF5,"1.31 fold enrichment (6-mer frequency, TF over GST control)"
same,binding signal,ETV3,"1.29 fold enrichment (6-mer frequency, TF over GST control)"
same,binding signal,ETV6,"1.34 fold enrichment (6-mer frequency, TF over GST control)"
